PubChem BioAssay AID1159580 (chemical genetic matrix, 2015)
“And” between values parts separate entries of the source, which are not always exact repeats. Equal entries are not always repeated. In all, about 5,500 compounds went through this assay and about 2,000 (36%) were called active. About 18% were inconclusive and are not listed. Rule as the data show it: active = normalized growth mostly below about 0.91 (no sharp cut-off); inconclusive = no clear call, values can overlap the other calls; inactive = mostly above about 0.92. Some of the results follow.

Assay: chemical genetic growth profiling, strain panel (AID 1159580);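 also: tested at 20 µM; growth read once vehicle control cultures reached saturation at 30 °C; 1 = growth at the plate median or of vehicle wells; lower values mean less growth of the strain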
Conditions: S. cerevisiae deletion strains, growth OD
[1] = locus YDL101C, strain DUN1, hits give low values
[2] = locus YGR052W, strain FMP48, hits give low values
[3] = locus YHR030C, strain SLT2, hits give low values
[4] = locus YHR079C, strain IRE1, hits give low values
[5] = locus YHR082C, strain KSP1, hits give low values
[6] = locus YJL095W, strain BCK1, hits give low values
[7] = locus YJR066W, strain TOR1, hits give low values
[8] = locus YKL203C, strain TOR2, hits give low values
[9] = locus YLR113W, strain HOG1, hits give low values
[10] = locus YNL183C, strain NPR1, hits give low values
[11] = locus YNL207W, strain RIO2, hits give low values
[12] = locus YOR119C, strain RIO1, hits give low values
[13] = locus YOR231W, strain MKK1, hits give low values
[14] = locus YPL256C, strain CLN2, hits give low values

Measured: normalized growth

Cc1cc(Oc2c([N+](=O)[O-])cc(C(F)(F)F)cc2[N+](=O)[O-])c2c(Cl)ccc(C)c2n1
active: locus YAL013W, strain DEP1, hits give low values 0.667 | locus YBR229C, strain ROT2, hits give low values 0.883 | locus YDL134C, strain PPH21, hits give low values 0.887 | locus YEL061C, strain CIN8, hits give low values 0.788 | [2] 0.173 | locus YGR078C, strain PAC10, hits give low values 0.913 | [3] 0.271 and 0.16 | [4] 0.231 | [5] 0.27 | locus YHR087W, strain rtc3, hits give low values 0.834 | [6] 0.363 | locus YJR043C, strain POL32, hits give low values 0.905 | [7] 0.29 | locus YJR075W, strain HOC1, hits give low values 0.89 | locus YKL171W, strain NNK1, hits give low values 0.534 | locus YKL190W, strain CNB1, hits give low values 0.458 | [8] 0.459 | locus YLR039C, strain RIC1, hits give low values 0.498 | locus YLR085C, strain ARP6, hits give low values 0.372 | locus YLR262C, strain YPT6, hits give low values 0.547 | locus YML094W, strain GIM5, hits give low values 0.805 | locus YMR219W, strain ESC1, hits give low values 0.905 | [10] 0.143 | [11] 0.546 | locus YNL298W, strain CLA4 (second series), hits give low values 0.668 | locus YNR030W, strain Alg12, hits give low values 0.623 | [12] 0.479 | [13] 0.418 | locus YPL055C, strain LGE1, hits give low values 0.44 | locus YPL241C, strain CIN2, hits give low values 0.762 | [14] 0.348 | locus YPR135W, strain CTF4, hits give low values 0.451
inactive: locus YCL061C, strain MRC1, hits give low values 0.948 | [1] 0.987 | locus YDR150W, strain NUM1, hits give low values 0.851 | locus YLR058C, strain SHM2 (second series), hits give low values 0.951 | [9] 0.655 | locus YNL128W, strain TEP1, hits give low values 0.957 | locus YNL153C, strain GIM3, hits give low values 0.976 | locus YNL322C, strain KRE1, hits give low values 0.948

Cc1cc(Sc2c([N+](=O)[O-])cc(C(F)(F)F)cc2[N+](=O)[O-])c(Cl)cc1Cl
inactive: locus YAR019C, strain CDC15, hits give low values 0.995 | locus YBL105C, strain PKC1, hits give low values 1 | locus YBR135W, strain CKS1, hits give low values 0.995 | locus YBR136W, strain MEC1, hits give low values 0.995 | locus YBR160W, strain CDC28, hits give low values 0.991 | locus YDL017W, strain CDC7, hits give low values 0.999 | locus YDL028C, strain MPS1, hits give low values 0.99 | [1] 0.995 | locus YDL108W, strain KIN28, hits give low values 0.995 | locus YDL132W, strain cdc53, hits give low values 0.99 | locus YDL214C, strain PRR2, hits give low values 0.98 | locus YDR052C, strain DBF4, hits give low values 0.993 | locus YDR054C, strain cdc34, hits give low values 0.99 | locus YDR226W, strain ADK1, hits give low values 0.978 | locus YDR477W, strain SNF1, hits give low values 0.959 | locus YER123W, strain YCK3, hits give low values 0.97 | locus YER133W, strain GLC7, hits give low values 0.998 | locus YFL009W, strain cdc4, hits give low values 0.992 | locus YFL029C, strain CAK1, hits give low values 1 | locus YFR003C, strain YPI1, hits give low values 0.997 | locus YFR019W, strain FAB1, hits give low values 0.964 | locus YFR028C, strain CDC14, hits give low values 0.996 | locus YGR040W, strain KSS1, hits give low values 0.964 | [2] 1.01 | locus YGR092W, strain DBF2, hits give low values 0.982 | [3] 0.928 | [4] 0.861 | [5] 0.988 | locus YHR205W, strain SCH9, hits give low values 0.911 | locus YIL147C, strain SLN1, hits give low values 0.996 | [6] 0.964 | locus YJL128C, strain PBS2, hits give low values 0.955 | locus YJL157C, strain FAR1, hits give low values 0.926 | locus YJR016C, strain ILV3, hits give low values 1 | locus YJR066W, strain TOR1 (second series), hits give low values 0.949 | [7] 0.961 | locus YKL048C, strain ELM1, hits give low values 0.987 | locus YKL067W, strain YNK1, hits give low values 0.994 | locus YKL101W, strain HSL1, hits give low values 0.995 | locus YKL193C, strain SDS22, hits give low values 0.999 | [8] 1 | [9] 1.02 | locus YLR133W, strain CKI1, hits give low values 0.96 | locus YLR403W, strain SFP1, hits give low values 0.931 | locus YML070W, strain DAK1, hits give low values 0.996 | locus YMR001C, strain CDC5, hits give low values 1 | locus YMR205C, strain PFK2 (second series), hits give low values 0.998 | locus YMR277W, strain FCP1, hits give low values 0.995 | locus YNL006W, strain LST8, hits give low values 1 | locus YNL020C, strain ARK1, hits give low values 0.924 | locus YNL161W, strain CBK1, hits give low values 0.977 | [10] 1.04 | [11] 0.991 | locus YNL222W, strain SSU72, hits give low values 0.991 | locus YNL307C, strain MCK1 (second series), hits give low values 0.974 | locus YOL078W, strain AVO1, hits give low values 0.995 | locus YOL136C, strain PFK27, hits give low values 0.926 | locus YOR061W, strain CKA2, hits give low values 0.967 | [12] 1.05 | [13] 0.976 | locus YOR329C, strain SCD5, hits give low values 0.994 | locus YPL031C, strain PHO85, hits give low values 0.928 | locus YPL153C, strain RAD53, hits give low values 0.965 | locus YPL204W, strain HRR25, hits give low values 0.947 | locus YPL209C, strain IPL1, hits give low values 0.999 | [14] 0.99 | locus YPR025C, strain CCL1, hits give low values 0.997 | locus YPR106W, strain ISR1, hits give low values 0.996 | locus YPR111W, strain DBF20, hits give low values 0.974 | strain NNK1, hits give low values 0.99 | strain TSCII, hits give low values 1
